Experimental data taken from PubChem BioAssay (Tox21).
Inconclusive results are not listed. Active and inactive are the calls of the source. Unless noted, calls follow the shape of the dose curve; as a rule, active = well fitted curve in the direction sought with a large enough effect in the repeat runs; inconclusive = weak or mixed curves; inactive = no such curve, though single readings can be large; an effect the other way counts as inactive or inconclusive.

Experiments:
[1] = qHTS assay to identify small molecule antagonists of the thyroid receptor (TR) signaling pathway - cell viability counter screen (AID 743064); also: nearly all actives have a fitted effect of over 50% in size; also: potency is read from the fitted curve at half-maximal effect
How it was run: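 Fluorescence from CellTiter-Fluor, added after 23.5 h exposure at 37 °C, reported viability of GH3.TRE-Luc cells co-treated with compound and 1 nM T3. Measured in the same wells as the luciferase TR readout.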

[2] = qHTS assay to identify small molecule antagonists of the thyroid receptor (TR) signaling pathway (AID 743065); also: nearly all actives have a fitted effect of over 55% in size; also: potency is read from the fitted curve at half-maximal effect
How it was run: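 GH3.TRE-Luc rat pituitary cells carrying two TR response elements driving luciferase were plated for 4 h, given compound plus 1 nM T3 (final), and incubated 23.5 h at 37 C. ONE-Glo luminescence measured reporter inhibition; CellTiter-Fluor fluorescence tracked cytotoxicity.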

[3] = tested on: thyroid hormone receptor (rat, GH3 cells); test: qHTS assay to identify small molecule agonists of the thyroid receptor (TR) signaling pathway (AID 743066; calls by dose curve)
[4] = target: Estrogen receptor (Homo sapiens) (UniProt P03372); test: qHTS assay to identify small molecule antagonists of the estrogen receptor alpha (ER-alpha) signaling pathway (AID 743069; active = well fitted curve in the direction sought with a large enough effect in the signal ratio in the repeat runs, not every such curve was filed as active; the % refers to the signal ratio)
How it was run: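 HEK293 cells stably carrying an ER-alpha-UAS-bla beta-lactamase reporter were pre-cultured overnight in 2% charcoal-stripped FBS medium. Test compounds in DMSO were added together with 17beta-estradiol for 18 hr at 37C. Read-out was fluorescence after 2 hr with LiveBLAzer B/G FRET substrate at room temperature.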

[5] = qHTS assay to identify small molecule antagonists of the estrogen receptor alpha (ER-alpha) signaling pathway - cell viability counter screen (AID 743074; calls by dose curve; also: nearly all actives have a fitted effect of over 45% in size)
[6] = target: Estrogen receptor (Homo sapiens) (UniProt P03372); test: qHTS assay to identify small molecule agonists of the estrogen receptor alpha (ER-alpha) signaling pathway (AID 743075; calls by dose curve)
[7] = target: Estrogen receptor (Homo sapiens) (UniProt P03372); test: qHTS assay to identify small molecule agonists of the estrogen receptor alpha (ER-alpha) signaling pathway using the BG1 cell line (AID 743079); settings: BG1Luc4E2 cells, ERE-luciferase agonist, 22 h; also: nearly all actives have a fitted effect of over 20% in size; also: potency is read from the fitted curve at half-maximal effect
[8] = qHTS assay to identify small molecule antagonists of the estrogen receptor alpha (ER-alpha) signaling pathway using the BG1 cell line (AID 743080; calls by dose curve;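 also: BG1 cells stimulated with 17beta-estradiol alongside compound; nearly all actives have a fitted effect of over 25% in size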; also: potency is read from the fitted curve at half-maximal effect)
How it was run: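 Quantitative HTS on the Tox21 10K library: BG1 cells with endogenous ER-alpha and ERE-luciferase reporter, 17beta-estradiol stimulation, 21.5 h compound exposure, luminescence endpoint with parallel fluorescence cytotoxicity counter-read.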

[9] = qHTS assay to identify small molecule antagonists of the estrogen receptor alpha (ER-alpha) signaling pathway using the BG1 cell line - cell viability counter screen (AID 743081);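 also: compound given together with 17beta-estradiol as the ER stimulus; nearly all actives have a fitted effect of over 45% in size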
[10] = target: Aromatase (Homo sapiens) (UniProt P11511); test: qHTS assay to identify aromatase inhibitors (AID 743083); also: nearly all actives have a fitted effect of over 55% in size; also: potency is read from the fitted curve at half-maximal effect
[11] = qHTS assay to identify aromatase inhibitors - cell viability counter screen (AID 743084);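 also: cells stimulated with testosterone during compound exposure; nearly all actives have a fitted effect of over 55% in size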; also: potency is read from the fitted curve at half-maximal effect
[12] = qHTS assay to identify small molecule that activate the aryl hydrocarbon receptor (AhR) signaling pathway - cell viability counter screen (AID 743086);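 also: HepG2 liver cells carrying the AhR DRE luciferase reporter; nearly all actives have a fitted effect of over 45% in size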
How it was run: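 HepG2-AhR-luc (HG2L7.5c1) cells, 4000/well, were preincubated 5 h at 37C, exposed to compound in qHTS format for 24 hr at 37C, then given CellTiter-Fluor for 30 min; viability was read as fluorescence in the reporter wells.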

[13] = target: Peroxisome proliferator-activated receptor gamma (Homo sapiens) (UniProt P37231); test: qHTS assay to identify small molecule agonists of the peroxisome proliferator-activated receptor gamma (PPARg) signaling pathway (AID 743094; active = well fitted activation curve with a large enough effect in the signal ratio in the repeat runs, not every such curve was filed as active; the % refers to the signal ratio)
How it was run: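 Following 5 h plating at 37C, PPARg-bla HEK293H cells receive compound or DMSO for 17 h; fluorescence intensity is recorded after LiveBLAzer B/G loading for 1 h at room temperature.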

[14] = qHTS assay to identify small molecule antagonists of the peroxisome proliferator-activated receptor gamma (PPARg) signaling pathway - cell viability counter screen (AID 743194); settings: Potency: co-treated with 50 nM rosiglitazone; also: nearly all actives have a fitted effect of over 55% in size
How it was run: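 PPARg-UAS-bla HEK293H cells were plated, rested 5 h at 37 C, then treated with compounds plus rosiglitazone (50 nM final) for 17 h at 37 C; viability was then read by CellTiter-Glo luminescence after 30 min at room temperature.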

[15] = qHTS assay for small molecule agonists of the antioxidant response element (ARE) signaling pathway (AID 743202; active = well fitted activation curve with a large enough effect in the signal ratio in the repeat runs, not every such curve was filed as active; the % refers to the signal ratio; also: potency is read from the fitted curve at half-maximal effect)
How it was run: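 Read-out: LiveBLAzer B/G FRET substrate fluorescence after 2 h at room temperature, following 16 h compound treatment at 37 C of HepG2 cells carrying an ARE-driven beta-lactamase reporter.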

[16] = qHTS assay for small molecule agonists of the antioxidant response element (ARE) signaling pathway - cell viability counter screen (AID 743203; calls by dose curve; also: nearly all actives have a fitted effect of over 55% in size)
How it was run: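 Compounds in DMSO were pinned onto ARE-bla HepG2 cells plated 5 hrs earlier at 2,000 cells/well. Sixteen hours later at 37C/5% CO2, CellTiter-Glo was added and luminescence measured after 30 min at room temperature.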

[17] = qHTS assay for small molecule activators of the heat shock response signaling pathway - cell viability counter screen (AID 743209); also: nearly all actives have a fitted effect of over 50% in size
How it was run: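 Counter screen for cytotoxicity in HeLa HSE-bla reporter cells. Treatment was 5 h at 37 C; viability was detected by luminescent ATP assay (CellTiter-Glo) in the same wells as the beta-lactamase read.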

[18] = qHTS assay for small molecule activators of the heat shock response signaling pathway (AID 743210; active = well fitted activation curve with a large enough effect in the signal ratio in the repeat runs, with a control signal flat, not every such curve was filed as active; the % refers to the signal ratio)
How it was run: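 HSE-bla HeLa cells (beta-lactamase reporter under heat shock response elements) were exposed to compounds for 5 h at 37 C, then loaded with LiveBLAzer B/G FRET substrate for 2.5 h at room temperature before fluorescence reading.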

[19] = target: Aryl hydrocarbon receptor (Homo sapiens) (UniProt P35869); test: qHTS assay to identify small molecule that activate the aryl hydrocarbon receptor (AhR) signaling pathway (AID 743085);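 also: HG2L7.5c1 human HepG2 liver cells with stably integrated DRE-driven firefly reporter; nearly all actives have a fitted effect of over 15% in size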
How it was run: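 Cell line HG2L7.5c1 (human hepatoma, 20× DRE-luc). Plated, 5 h 37C, compound/DMSO added, 24 h 37C. CellTiter-Fluor 30 min 37C → fluorescence; then ONE-Glo 30 min RT → luminescence.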

[20] = target: Peroxisome proliferator-activated receptor gamma (Homo sapiens) (UniProt P37231); test: qHTS assay to identify small molecule antagonists of the peroxisome proliferator-activated receptor gamma (PPARg) signaling pathway (AID 743191; calls by dose curve; also: nearly all actives have a fitted effect of over 30% in size)
How it was run: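 GeneBLAzer PPARg UAS-bla HEK293H cells carrying a UAS-driven beta-lactamase reporter were plated at 3000 cells/well, preincubated 5 h at 37C, then given compound for 17 h at 37C; LiveBLAzer B/G FRET substrate was read after 1 h at room temperature.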
% is scaled to controls: 0 for no effect and ±100 for the full control effect.

Chain of Peroxisome proliferator-activated receptor gamma (Homo sapiens) (P37231 whole entry, looked up): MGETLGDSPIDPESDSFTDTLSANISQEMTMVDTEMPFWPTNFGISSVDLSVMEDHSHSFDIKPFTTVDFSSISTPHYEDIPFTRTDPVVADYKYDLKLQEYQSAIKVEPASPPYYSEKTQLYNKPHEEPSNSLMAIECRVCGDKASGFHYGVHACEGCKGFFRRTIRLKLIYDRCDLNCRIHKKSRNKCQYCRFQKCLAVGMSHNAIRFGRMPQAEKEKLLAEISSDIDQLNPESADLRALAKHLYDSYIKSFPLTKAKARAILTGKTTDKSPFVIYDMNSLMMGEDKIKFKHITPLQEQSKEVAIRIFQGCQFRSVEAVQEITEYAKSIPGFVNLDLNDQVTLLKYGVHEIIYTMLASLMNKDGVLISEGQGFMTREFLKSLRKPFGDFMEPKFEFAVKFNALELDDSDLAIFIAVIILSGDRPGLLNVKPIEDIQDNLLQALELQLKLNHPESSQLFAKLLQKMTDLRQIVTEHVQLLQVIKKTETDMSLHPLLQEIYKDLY
Chain of Aromatase (Homo sapiens) (P11511 whole entry, looked up): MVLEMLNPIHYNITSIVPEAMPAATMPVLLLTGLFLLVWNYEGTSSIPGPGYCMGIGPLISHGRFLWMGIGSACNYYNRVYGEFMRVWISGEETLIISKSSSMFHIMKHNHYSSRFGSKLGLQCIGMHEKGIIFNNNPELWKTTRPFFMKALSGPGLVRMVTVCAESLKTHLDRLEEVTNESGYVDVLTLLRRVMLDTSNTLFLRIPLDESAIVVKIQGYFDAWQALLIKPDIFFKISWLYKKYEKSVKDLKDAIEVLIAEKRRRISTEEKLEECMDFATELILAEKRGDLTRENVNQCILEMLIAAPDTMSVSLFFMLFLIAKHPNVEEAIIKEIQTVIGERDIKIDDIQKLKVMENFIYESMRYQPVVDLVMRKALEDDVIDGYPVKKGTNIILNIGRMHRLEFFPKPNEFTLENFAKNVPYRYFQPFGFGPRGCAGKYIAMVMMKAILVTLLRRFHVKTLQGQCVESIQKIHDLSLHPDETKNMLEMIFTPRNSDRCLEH
Chain of Estrogen receptor (Homo sapiens) (P03372 whole entry, looked up): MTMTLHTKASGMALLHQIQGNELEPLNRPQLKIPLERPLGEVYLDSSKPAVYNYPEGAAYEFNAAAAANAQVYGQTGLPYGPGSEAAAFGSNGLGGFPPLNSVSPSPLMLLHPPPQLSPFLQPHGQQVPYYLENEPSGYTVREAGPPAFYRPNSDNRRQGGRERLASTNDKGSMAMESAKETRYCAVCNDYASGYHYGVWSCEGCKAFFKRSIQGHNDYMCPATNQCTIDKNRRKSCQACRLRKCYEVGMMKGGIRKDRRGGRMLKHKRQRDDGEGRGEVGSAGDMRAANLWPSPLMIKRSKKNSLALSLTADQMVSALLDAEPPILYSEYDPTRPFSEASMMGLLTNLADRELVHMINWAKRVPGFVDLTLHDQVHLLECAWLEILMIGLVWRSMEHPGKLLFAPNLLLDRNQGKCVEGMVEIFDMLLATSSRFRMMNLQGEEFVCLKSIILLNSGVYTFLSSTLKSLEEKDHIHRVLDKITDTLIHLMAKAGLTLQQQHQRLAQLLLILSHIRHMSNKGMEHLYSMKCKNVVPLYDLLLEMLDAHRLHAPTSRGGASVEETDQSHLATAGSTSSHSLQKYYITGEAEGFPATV
Chain of Aryl hydrocarbon receptor (Homo sapiens) (P35869 whole entry, looked up): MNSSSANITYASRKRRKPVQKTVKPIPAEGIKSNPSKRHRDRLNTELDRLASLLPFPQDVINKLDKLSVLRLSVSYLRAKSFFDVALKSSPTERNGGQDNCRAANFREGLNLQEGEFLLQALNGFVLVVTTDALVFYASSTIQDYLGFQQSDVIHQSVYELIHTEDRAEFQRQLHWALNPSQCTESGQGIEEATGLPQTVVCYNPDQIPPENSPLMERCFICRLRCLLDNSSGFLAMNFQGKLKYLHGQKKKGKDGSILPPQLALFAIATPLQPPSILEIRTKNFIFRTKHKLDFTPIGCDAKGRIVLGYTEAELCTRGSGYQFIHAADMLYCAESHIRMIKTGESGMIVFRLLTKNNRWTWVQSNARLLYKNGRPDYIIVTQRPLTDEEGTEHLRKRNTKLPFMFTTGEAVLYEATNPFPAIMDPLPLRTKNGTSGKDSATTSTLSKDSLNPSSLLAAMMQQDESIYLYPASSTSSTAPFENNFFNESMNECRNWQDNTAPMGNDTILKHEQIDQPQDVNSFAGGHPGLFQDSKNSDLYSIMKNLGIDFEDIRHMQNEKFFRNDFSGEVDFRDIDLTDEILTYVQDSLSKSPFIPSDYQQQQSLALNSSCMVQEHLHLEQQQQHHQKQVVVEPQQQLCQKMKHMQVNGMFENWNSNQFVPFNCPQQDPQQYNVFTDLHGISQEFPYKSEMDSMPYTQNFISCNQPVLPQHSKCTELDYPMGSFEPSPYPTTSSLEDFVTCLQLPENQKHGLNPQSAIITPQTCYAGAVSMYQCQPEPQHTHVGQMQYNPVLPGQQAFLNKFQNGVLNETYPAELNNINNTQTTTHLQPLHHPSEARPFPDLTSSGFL

Cc1cccc(C#N)c1
inactive: Potency [1] | Potency [2] | Potency [3] | Potency [4] | outcome [5] | Potency [6] | Potency [8] | Potency [9] | Potency [10] | Potency [11] | outcome [12] | outcome [13] | Potency [14] | Potency [15] | Potency [16] | Potency [17] | outcome [18]
active: Potency [7] 68.2 µM

OC(Cn1cncn1)(c1ccc(F)cc1)c1ccccc1F (stereo unspecified)
inactive: Potency [1] | Potency [2] | Potency [3] | Potency [4] | outcome [5] | Potency [6] | activation ([7]; at 70.3 µM (top of the series)) -1% | Potency [8] | Potency [9] | Potency [11] | Potency [19] | outcome [12] | outcome [13] | Potency [20] | Potency [14] | Potency [15] | Potency [17] | outcome [18]

CC1=C(C(=O)Nc2ccccc2)S(=O)(=O)CCO1
active: Potency [1] 30.6 µM | Potency [2] 27.3 µM | Potency [8] 76.9 µM | Potency [10] 48.5 µM | Potency [11] 30.6 µM | Potency [15] 1.93 µM
inactive: Potency [3] | Potency [4] | outcome [5] | Potency [6] | Potency [9] | Potency [19] | outcome [12] | Potency [16] | Potency [17]

C=C(C)[C@@H]1CC=C(C=O)CC1
inactive: Potency [1] | Potency [2] | Potency [3] | Potency [4] | outcome [5] | Potency [6] | activation ([7]; at 70.3 µM (top of the series)) 3.7% | Potency [8] | Potency [9] | Potency [10] | Potency [11] | outcome [12] | outcome [13] | Potency [16] | outcome [18]

COP(=S)(OC)Oc1c(Cl)cc(C)cc1Cl
active: Potency [7] 30.6 µM
inactive: Potency [1] | Potency [2] | Potency [3] | Potency [4] | outcome [5] | Potency [6] | Potency [8] | Potency [9] | Potency [10] | Potency [11] | outcome [12] | outcome [13] | Potency [20] | Potency [15] | Potency [17] | outcome [18]

ClC(Cl)C(Cl)Cl
inactive: Potency [1] | Potency [2] | Potency [3] | Potency [4] | outcome [5] | Potency [6] | activation ([7]; at 95 µM (top of the series)) -0.198% | Potency [8] | Potency [9] | Potency [10] | Potency [11] | outcome [12] | outcome [13] | Potency [14] | Potency [15] | Potency [16] | Potency [17] | outcome [18]

COc1ncc(F)c2nc(S(=O)(=O)Nc3c(F)cccc3F)nn12
inactive: Potency [1] | Potency [2] | Potency [3] | Potency [4] | outcome [5] | Potency [6] | activation ([7]; at 70.3 µM (top of the series)) -3.47% | Potency [8] | Potency [9] | Potency [10] | Potency [11] | outcome [12] | Potency [14] | Potency [15] | Potency [17]

CCOP(=S)(OCC)Oc1cc(-c2ccccc2)on1
active: Potency [7] 68.6 µM
inactive: Potency [1] | Potency [2] | Potency [3] | Potency [4] | outcome [5] | Potency [6] | Potency [9] | Potency [10] | Potency [11] | outcome [12] | Potency [20] | Potency [15] | Potency [16] | Potency [17]
